{"source": "PubChem BioAssay AID588689", "about": "(Southern Research Specialized Biocontainment Screening …, 2011)", "target": "Genome polyprotein (Dengue virus type 2 (strain 16681-PDK53)) (UniProt P29991)", "sequence (P29991 whole entry, looked up)": "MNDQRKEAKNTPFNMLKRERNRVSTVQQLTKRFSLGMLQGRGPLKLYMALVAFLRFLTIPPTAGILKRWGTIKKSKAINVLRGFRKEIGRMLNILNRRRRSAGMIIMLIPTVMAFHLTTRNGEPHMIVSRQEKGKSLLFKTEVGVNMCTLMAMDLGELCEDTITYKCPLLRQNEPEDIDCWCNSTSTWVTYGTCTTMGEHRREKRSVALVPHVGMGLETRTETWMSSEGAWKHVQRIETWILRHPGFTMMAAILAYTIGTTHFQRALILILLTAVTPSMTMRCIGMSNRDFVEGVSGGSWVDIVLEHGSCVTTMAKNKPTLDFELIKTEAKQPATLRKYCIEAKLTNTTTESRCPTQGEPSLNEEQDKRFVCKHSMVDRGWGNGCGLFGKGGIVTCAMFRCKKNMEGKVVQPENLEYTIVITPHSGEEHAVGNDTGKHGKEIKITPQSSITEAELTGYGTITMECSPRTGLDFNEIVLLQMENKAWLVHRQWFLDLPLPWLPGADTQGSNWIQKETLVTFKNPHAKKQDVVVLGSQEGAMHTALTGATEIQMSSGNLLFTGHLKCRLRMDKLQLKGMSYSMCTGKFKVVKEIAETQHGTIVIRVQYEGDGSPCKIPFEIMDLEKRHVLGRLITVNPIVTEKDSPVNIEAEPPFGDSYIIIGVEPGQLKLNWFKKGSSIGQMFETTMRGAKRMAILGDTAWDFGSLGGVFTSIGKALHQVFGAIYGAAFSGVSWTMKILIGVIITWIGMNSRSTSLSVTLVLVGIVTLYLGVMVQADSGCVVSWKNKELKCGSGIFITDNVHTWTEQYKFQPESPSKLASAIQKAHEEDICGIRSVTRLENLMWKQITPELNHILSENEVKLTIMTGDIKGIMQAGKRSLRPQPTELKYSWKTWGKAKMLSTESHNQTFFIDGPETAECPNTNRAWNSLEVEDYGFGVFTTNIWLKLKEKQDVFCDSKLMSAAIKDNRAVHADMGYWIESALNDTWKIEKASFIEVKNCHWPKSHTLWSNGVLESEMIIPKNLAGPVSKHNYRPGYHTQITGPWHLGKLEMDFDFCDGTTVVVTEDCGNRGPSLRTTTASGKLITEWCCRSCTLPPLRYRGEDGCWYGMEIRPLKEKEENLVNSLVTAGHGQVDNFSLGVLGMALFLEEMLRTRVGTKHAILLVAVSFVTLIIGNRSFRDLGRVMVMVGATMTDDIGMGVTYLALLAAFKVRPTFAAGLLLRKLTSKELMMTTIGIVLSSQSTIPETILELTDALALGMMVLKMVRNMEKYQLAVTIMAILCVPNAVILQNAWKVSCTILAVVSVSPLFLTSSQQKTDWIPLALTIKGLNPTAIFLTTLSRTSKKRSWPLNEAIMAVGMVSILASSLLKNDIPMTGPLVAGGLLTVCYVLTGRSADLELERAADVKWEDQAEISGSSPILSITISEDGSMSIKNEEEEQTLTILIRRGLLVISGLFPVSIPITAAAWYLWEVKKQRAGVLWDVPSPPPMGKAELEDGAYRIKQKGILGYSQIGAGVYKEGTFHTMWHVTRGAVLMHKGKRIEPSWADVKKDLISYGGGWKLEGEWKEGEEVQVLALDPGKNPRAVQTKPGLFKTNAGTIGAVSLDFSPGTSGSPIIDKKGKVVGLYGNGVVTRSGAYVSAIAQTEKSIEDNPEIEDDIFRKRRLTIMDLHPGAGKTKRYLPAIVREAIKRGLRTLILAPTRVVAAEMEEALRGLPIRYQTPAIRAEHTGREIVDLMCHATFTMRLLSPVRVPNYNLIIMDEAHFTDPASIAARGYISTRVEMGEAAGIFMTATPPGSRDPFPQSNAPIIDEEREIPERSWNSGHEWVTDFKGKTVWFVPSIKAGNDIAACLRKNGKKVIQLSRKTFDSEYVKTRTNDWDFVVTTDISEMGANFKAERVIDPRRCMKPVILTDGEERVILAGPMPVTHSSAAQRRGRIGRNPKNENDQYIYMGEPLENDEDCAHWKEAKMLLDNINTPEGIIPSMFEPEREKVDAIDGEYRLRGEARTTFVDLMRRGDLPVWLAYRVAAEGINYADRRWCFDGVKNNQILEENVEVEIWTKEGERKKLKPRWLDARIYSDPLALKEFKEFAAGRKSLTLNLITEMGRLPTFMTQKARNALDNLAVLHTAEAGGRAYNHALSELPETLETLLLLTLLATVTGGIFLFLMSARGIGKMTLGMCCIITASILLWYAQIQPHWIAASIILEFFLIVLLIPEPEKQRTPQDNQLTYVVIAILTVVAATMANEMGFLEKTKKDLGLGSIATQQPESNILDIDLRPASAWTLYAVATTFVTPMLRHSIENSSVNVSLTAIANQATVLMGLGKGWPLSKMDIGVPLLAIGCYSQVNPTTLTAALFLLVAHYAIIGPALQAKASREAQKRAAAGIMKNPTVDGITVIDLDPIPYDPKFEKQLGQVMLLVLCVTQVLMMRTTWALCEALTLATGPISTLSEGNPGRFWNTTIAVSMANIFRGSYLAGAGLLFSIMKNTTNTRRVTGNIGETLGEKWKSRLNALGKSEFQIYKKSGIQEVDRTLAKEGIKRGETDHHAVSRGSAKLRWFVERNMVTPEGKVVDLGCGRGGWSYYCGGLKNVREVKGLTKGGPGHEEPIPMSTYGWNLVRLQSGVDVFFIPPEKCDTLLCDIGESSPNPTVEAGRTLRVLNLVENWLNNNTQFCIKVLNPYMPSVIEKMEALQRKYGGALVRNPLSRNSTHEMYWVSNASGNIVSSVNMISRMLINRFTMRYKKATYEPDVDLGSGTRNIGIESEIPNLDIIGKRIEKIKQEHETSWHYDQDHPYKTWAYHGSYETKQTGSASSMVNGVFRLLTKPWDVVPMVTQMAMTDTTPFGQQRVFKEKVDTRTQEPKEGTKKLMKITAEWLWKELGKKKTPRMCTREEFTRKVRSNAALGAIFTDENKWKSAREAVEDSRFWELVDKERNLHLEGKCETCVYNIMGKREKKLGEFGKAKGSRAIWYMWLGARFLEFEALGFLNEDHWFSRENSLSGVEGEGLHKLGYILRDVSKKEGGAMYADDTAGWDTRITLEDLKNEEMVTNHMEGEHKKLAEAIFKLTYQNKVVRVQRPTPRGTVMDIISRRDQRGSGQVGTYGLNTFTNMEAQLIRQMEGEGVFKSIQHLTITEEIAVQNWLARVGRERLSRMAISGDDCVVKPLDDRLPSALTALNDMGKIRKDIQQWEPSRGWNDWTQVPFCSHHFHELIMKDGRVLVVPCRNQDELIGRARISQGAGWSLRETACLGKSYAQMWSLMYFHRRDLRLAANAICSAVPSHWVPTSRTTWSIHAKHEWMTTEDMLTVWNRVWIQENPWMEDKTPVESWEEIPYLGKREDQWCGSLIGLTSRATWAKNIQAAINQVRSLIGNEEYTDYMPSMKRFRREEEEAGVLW", "experiment": "Dengue-2 NS5 methyltransferase inhibitors, primary screen, biochemical, confirmation dose response (AID 588689)", "conditions": "Dengue-2 NS5 methyltransferase capping enzyme assay, at 25 µM, stronger effect = higher value", "note": "About 1,000 (0.29%) of roughly 340,000 compounds were called active. Cut-off read from the data, not from the text of the source: inconclusive = inhibition above about 29% without an active follow-up result; inactive = below that. A selection follows. Measured potencies and affinities stand elsewhere."}
{"molecule": "N#Cc1ccc(NC(=O)c2sc3cc(C(F)(F)F)cnc3c2-c2cccs2)cc1", "values": [{"measurement": "inhibition", "value": "-3.46% (inactive)"}]}
{"molecule": "CC(C)CN(C(=O)c1ccc(N2CCCC2=O)cc1)C1CCS(=O)(=O)C1", "note": "(stereo unspecified)", "values": [{"measurement": "inhibition", "value": "2.16% (inactive)"}]}
{"molecule": "COc1ccc(N(C(=O)c2ccco2)C(C(=O)NC2CCCC2)c2ccc(OC)c(OC)c2)cc1", "note": "(stereo unspecified)", "values": [{"measurement": "inhibition", "value": "-4.04% (inactive)"}]}
{"molecule": "N#Cc1ccc2ccn(CC(=O)NCc3ccco3)c2c1", "values": [{"measurement": "inhibition", "value": "-5.46% (inactive)"}]}
{"molecule": "O=C(CCn1cnc2ccccc2c1=O)Nc1ccc(Cl)c(Cl)c1", "values": [{"measurement": "inhibition", "value": "1.31% (inactive)"}]}
{"molecule": "COc1cccc(/C=N/Nc2ccc([N+](=O)[O-])cc2)c1O", "values": [{"measurement": "inhibition", "value": "-38.8% (inactive)"}]}
{"molecule": "O=C(COc1ccccc1/C=C\\c1nc(O)c([N+](=O)[O-])c(=O)[nH]1)Nc1ccccc1", "values": [{"measurement": "inhibition", "value": "2.19% (inactive)"}]}
{"molecule": "CCOc1ccccc1/C=C\\c1nc(O)c([N+](=O)[O-])c(=O)[nH]1", "values": [{"measurement": "inhibition", "value": "5.29% (inactive)"}]}
{"molecule": "COc1cccc(/C=C/c2ccccn2)c1O", "values": [{"measurement": "inhibition", "value": "-0.77% (inactive)"}]}
{"molecule": "CCCCCCSc1cc(-c2nc3cc(C)ccn3c2NC2CCCCC2)ccc1OC", "values": [{"measurement": "inhibition", "value": "-8.81% (inactive)"}]}
{"molecule": "O=C(c1ccc(Cn2c(=O)[nH]c3ccsc3c2=O)cc1)N1CCN(c2ccccc2)CC1", "values": [{"measurement": "inhibition", "value": "-1.16% (inactive)"}]}
{"molecule": "COc1ccc(CN(C)C(=O)c2cccc(NS(=O)(=O)c3ccccc3)c2)c(OC)c1", "values": [{"measurement": "inhibition", "value": "0.32% (inactive)"}]}
{"molecule": "O=C(CN(c1ccc(F)cc1)S(=O)(=O)c1ccccc1)NC1CCCCCC1", "values": [{"measurement": "inhibition", "value": "0% (inactive)"}]}
{"molecule": "Cc1ccc(/C=C/c2nc3sc(C(=O)O)c(C)c3c(=O)[nH]2)cc1[N+](=O)[O-]", "values": [{"measurement": "inhibition", "value": "-2.44% (inactive)"}]}
{"molecule": "COc1cccc(CNC(=O)Cn2ccc3cc(S(=O)(=O)N4CCCC4)ccc32)c1", "values": [{"measurement": "inhibition", "value": "-0.45% (inactive)"}]}
{"molecule": "COc1ccc(N(C(=O)Cn2nnc(-c3ccc(Cl)cc3)n2)C(C(=O)NCC2CCCO2)c2ccncc2)cc1", "note": "(stereo unspecified)", "values": [{"measurement": "inhibition", "value": "-2.22% (inactive)"}]}
{"molecule": "CCOC(=O)c1nn(-c2ccccc2)c(=O)c2c(N)scc12", "values": [{"measurement": "inhibition", "value": "7.81% (inactive)"}]}
{"molecule": "COc1ccc(/C=N/NC(=O)c2nn(-c3ccccc3)c(=O)c3c(N)scc23)cc1", "values": [{"measurement": "inhibition", "value": "50% (inactive)"}]}
{"molecule": "COc1ccc(/C=N/NC(=O)c2nn(-c3ccc(Cl)cc3)c(=O)c3c(N)scc23)cc1", "values": [{"measurement": "inhibition", "value": "65.9% (inactive)"}, {"measurement": "inhibition", "setting": "measured here: pilot screen replicate inhibition", "value": 10.3, "unit": "%"}]}
{"molecule": "CCOC(=O)c1nn(-c2ccc(C)cc2)c(=O)c2c(N)scc12", "values": [{"measurement": "inhibition", "value": "12.4% (inactive)"}]}
{"molecule": "Cc1ccc2c(c1)NC(=O)c1cccnc1N2", "values": [{"measurement": "inhibition", "value": "-0.54% (inactive)"}]}
{"molecule": "Cc1nnc(SC(C)C(=O)N(C)C2CCCCC2)n1N", "note": "(stereo unspecified)", "values": [{"measurement": "inhibition", "value": "-0.37% (inactive)"}]}
{"molecule": "CCOc1cc(C(=O)NCCC(=O)N2CCC3(CC2)NCCc2[nH]cnc23)cc(OCC)c1OCC", "values": [{"measurement": "inhibition", "value": "-6.21% (inactive)"}]}
{"molecule": "CCCCN1CC[C@H]2C=CC[C@@H](C(=O)N3CCN(c4ccccc4)CC3)[C@H]2C1=O", "values": [{"measurement": "inhibition", "value": "-5.46% (inactive)"}]}
{"molecule": "Cc1ccc(-n2nc(CN3CCOCC3)c(-c3ccccc3)c2N)cc1Cl", "values": [{"measurement": "inhibition", "value": "-2.18% (inactive)"}]}
{"molecule": "O=Cc1cc(N=Nc2ccc(S(=O)(=O)O)cc2)ccc1O", "values": [{"measurement": "inhibition", "value": "14.6% (inactive)"}]}
{"molecule": "O=Cc1cc(N=Nc2ccccc2Cl)ccc1O", "values": [{"measurement": "inhibition", "value": "11.1% (inactive)"}]}
{"molecule": "COc1ccc(/C=C2/C(=O)N(c3c(F)c(F)c(F)c(F)c3F)N=C2C)cc1", "values": [{"measurement": "inhibition", "value": "27.1% (inactive)"}]}
{"molecule": "CCOC(=O)c1sc(Nc2ccc(OCC)cc2)nc1C", "values": [{"measurement": "inhibition", "value": "-9.95% (inactive)"}]}
{"molecule": "Cc1ccc(NC(=C(C#N)C#N)c2ccccc2)cc1", "values": [{"measurement": "inhibition", "value": "6.86% (inactive)"}]}
{"molecule": "O=C1C(=O)N(CCCn2ccnc2)C(c2ccc([N+](=O)[O-])cc2)/C1=C(\\O)c1ccc2c(c1)OCCO2", "note": "(stereo unspecified)", "values": [{"measurement": "inhibition", "value": "-1.86% (inactive)"}]}
{"molecule": "O=C(C[C@@H]1C/C=C\\C[C@H](Cc2ccc(F)cc2)C(=O)OCCNC1=O)N[C@H](CO)Cc1ccccc1", "values": [{"measurement": "inhibition", "value": "-4.01% (inactive)"}]}
{"molecule": "O=[N+]([O-])c1cc(Br)cc(C=Nc2ccc3c(c2)OCO3)c1O", "values": [{"measurement": "inhibition", "value": "17.9% (inactive)"}]}
{"molecule": "O=[N+]([O-])c1ccc(O)c(C=Nc2ccc3c(c2)OCCO3)c1", "values": [{"measurement": "inhibition", "value": "2.55% (inactive)"}]}
{"molecule": "O=C(O)c1ccc(NC2OC[C@@H](O)[C@H](O)[C@H]2O)cc1", "note": "(stereo partly specified)", "values": [{"measurement": "inhibition", "value": "1.47% (inactive)"}]}
{"molecule": "CC(=O)Nc1ccc(S(=O)(=O)NC2CC(=O)N(c3ccc(C)c(C)c3)C2)cc1", "note": "(stereo unspecified)", "values": [{"measurement": "inhibition", "value": "-8.06% (inactive)"}]}
{"molecule": "CCCCn1c(N)c(N(CCC(C)C)C(=O)CCCc2nc3ccccc3s2)c(=O)[nH]c1=O", "values": [{"measurement": "inhibition", "value": "0.96% (inactive)"}]}
{"molecule": "CCSc1nc(O)c(C2OC(=O)c3c2ccc(OC)c3OC)c(=O)n1-c1ccccc1", "note": "(stereo unspecified)", "values": [{"measurement": "inhibition", "value": "-0.81% (inactive)"}]}
{"molecule": "CCCSc1nc(O)c(C2OC(=O)c3c2ccc(OC)c3OC)c(=O)n1C", "note": "(stereo unspecified)", "values": [{"measurement": "inhibition", "value": "4.42% (inactive)"}]}
{"molecule": "Cc1ccc(CNC(=O)Cn2c(=O)c3sccc3n(Cc3ccc([N+](=O)[O-])cc3)c2=O)cc1", "values": [{"measurement": "inhibition", "value": "-4.46% (inactive)"}]}
{"molecule": "COc1cc2c(cc1C1C(C#N)=C(N)OC3=C1C(=O)CC(C)(C)C3)OCO2", "note": "(stereo unspecified)", "values": [{"measurement": "inhibition", "value": "2.7% (inactive)"}]}
{"molecule": "COc1ccc(C(C(=O)NC(C)(C)C)N(C(=O)CNC(=O)c2cccs2)c2cccnc2)cc1OC", "note": "(stereo unspecified)", "values": [{"measurement": "inhibition", "value": "0.81% (inactive)"}]}
{"molecule": "CCN(CCCNC(=O)C1CCN(S(=O)(=O)CC)CC1)c1ccccc1", "values": [{"measurement": "inhibition", "value": "0% (inactive)"}]}
{"molecule": "CCOC(=O)C1CCN(c2c(NCCCN(CC)c3ccccc3)c(=O)c2=O)CC1", "values": [{"measurement": "inhibition", "value": "-1.39% (inactive)"}]}
{"molecule": "N#Cc1c(NC(=O)C(=O)NCCCN2CCOCC2)sc2c1CCC2", "values": [{"measurement": "inhibition", "value": "-10.5% (inactive)"}]}
{"molecule": "COc1cccc(COC(=O)c2c(C)nn(-c3ccccc3)c2Cl)c1OC", "values": [{"measurement": "inhibition", "value": "-1.3% (inactive)"}]}
{"molecule": "COc1ccc(C(c2c(C)n(C)n(-c3ccccc3)c2=O)c2c(C)n(C)n(-c3ccccc3)c2=O)c(OC)c1OC", "values": [{"measurement": "inhibition", "value": "4.27% (inactive)"}]}
{"molecule": "O=C(CC1(CC(=O)N2CCOCC2)CCCC1)Nc1ccccc1", "values": [{"measurement": "inhibition", "value": "1.1% (inactive)"}]}
{"molecule": "Cc1c(C(c2cccc(O)c2)c2c(C)n(C)n(-c3ccccc3)c2=O)c(=O)n(-c2ccccc2)n1C", "values": [{"measurement": "inhibition", "value": "0.66% (inactive)"}]}
{"molecule": "Cc1ccc(C(C[N+](=O)[O-])c2c(C)[nH]n(-c3ccccc3)c2=O)cc1", "note": "(stereo unspecified)", "values": [{"measurement": "inhibition", "value": "12.3% (inactive)"}]}
{"molecule": "Cc1c(C(c2ccc([N+](=O)[O-])cc2)c2c(C)n(C)n(-c3ccccc3)c2=O)c(=O)n(-c2ccccc2)n1C", "values": [{"measurement": "inhibition", "value": "-2.74% (inactive)"}]}
{"molecule": "Cc1[nH]n(-c2ccccc2)c(=O)c1C(c1ccccc1C(=O)O)c1c(C)[nH]n(-c2ccccc2)c1=O", "values": [{"measurement": "inhibition", "value": "-2.59% (inactive)"}]}
{"molecule": "Cc1[nH]n(-c2ccccc2)c(=O)c1N=Nc1ccccc1O", "values": [{"measurement": "inhibition", "value": "-2.22% (inactive)"}]}
{"molecule": "Cc1c(C(c2ccc(C(=O)O)cc2)c2c(C)n(C)n(-c3ccccc3)c2=O)c(=O)n(-c2ccccc2)n1C", "values": [{"measurement": "inhibition", "value": "-3.92% (inactive)"}]}
{"molecule": "Cc1[nH]n(-c2ccccc2)c(=O)c1C(C[N+](=O)[O-])c1ccc(F)cc1", "note": "(stereo unspecified)", "values": [{"measurement": "inhibition", "value": "1.46% (inactive)"}]}
{"molecule": "Cc1[nH]n(-c2ccccc2)c(=O)c1N=Nc1ccccc1C(=O)N1CCOCC1", "values": [{"measurement": "inhibition", "value": "-1.82% (inactive)"}]}
{"molecule": "COC(=O)[C@@H]1C[C@@]2(O)[C@H](O)[C@H](O)[C@H](O)C[C@H]2N1Cc1cccc2ccccc12", "values": [{"measurement": "inhibition", "value": "-3.14% (inactive)"}]}
{"molecule": "Cc1nonc1CN(C)C(=O)CC1C(=O)NCCN1Cc1c(F)cccc1Cl", "note": "(stereo unspecified)", "values": [{"measurement": "inhibition", "value": "0% (inactive)"}]}
{"molecule": "Cc1ccc(OCc2cc(C(=O)N3CCCC(O)C3)no2)cn1", "note": "(stereo unspecified)", "values": [{"measurement": "inhibition", "value": "3.18% (inactive)"}]}
{"molecule": "COc1ccc(-c2cc(C(F)(F)F)nc(NCc3cccs3)n2)cc1", "values": [{"measurement": "inhibition", "value": "-0.64% (inactive)"}]}
{"molecule": "Cc1csc(NC(=O)c2ccc(COc3ccccc3)o2)n1", "values": [{"measurement": "inhibition", "value": "-0.81% (inactive)"}]}
{"molecule": "COc1cccc(NC(=S)NC2CC3CCCC(C2)N3C2CCCC2)c1", "note": "(stereo unspecified)", "values": [{"measurement": "inhibition", "value": "-6.24% (inactive)"}]}
{"molecule": "CCCCCN(C(=O)CCC(=O)OCc1cccc(C(F)(F)F)c1)c1c(N)n(CCCC)c(=O)[nH]c1=O", "values": [{"measurement": "inhibition", "value": "-5.15% (inactive)"}]}
{"molecule": "Cc1[nH][nH]c(=O)c1C(c1ccc(O)c([N+](=O)[O-])c1)c1c(C)[nH][nH]c1=O", "values": [{"measurement": "inhibition", "value": "5.19% (inactive)"}]}
{"molecule": "Cc1[nH]n(-c2ccccc2)c(=O)c1N=Nc1cccc([N+](=O)[O-])c1", "values": [{"measurement": "inhibition", "value": "-3.97% (inactive)"}]}
{"molecule": "Cc1[nH]n(-c2cccc([N+](=O)[O-])c2)c(=O)c1-c1ccccc1", "values": [{"measurement": "inhibition", "value": "-10.7% (inactive)"}]}
{"molecule": "O=c1c2cc([N+](=O)[O-])cc([N+](=O)[O-])c2[nH]n1-c1ccccc1", "values": [{"measurement": "inhibition", "value": "22.2% (inactive)"}]}
{"molecule": "COc1ccc(-n2c3c(cc(C(=O)NC4CCSC4=O)c2=O)C(=O)CC(C)(C)C3)cc1", "note": "(stereo unspecified)", "values": [{"measurement": "inhibition", "value": "3.46% (inactive)"}]}
{"molecule": "CC1(C)CC(=O)C=C(c2ccc3ccccc3c2)C1", "values": [{"measurement": "inhibition", "value": "6.35% (inactive)"}]}
{"molecule": "CC1CCCN(CCC(=O)Nc2ccc3c(c2)CCC3)C1", "note": "(stereo unspecified)", "values": [{"measurement": "inhibition", "value": "-0.41% (inactive)"}]}
